The text below walks through data of PubChem BioAssay (NCATS).

Results filed as inconclusive are left out. Where a call stands in place of a potency, no number is given. Calls of active or inactive are those of the source. The call rests on the fitted dose curve; in most records, active means well fitted curve in the direction sought with a large enough effect; inconclusive means small, poorly fitted or top-dose-only effect, or another doubt; inactive means no such curve, though single readings can be large; an effect the other way counts as inactive or inconclusive.

Assay [1] can be described thus: NCATS anti-infectives library activity on HEK293 viability as a counter-qHTS vs the C. elegans viability qHTS (AID 1745854).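 Further: HEK293 cells exposed to compounds for 24 hr before the viability read.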 A digest of the protocol:
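Compounds were acoustically plated (several concentrations, 1:5, final up to 41.7 uM), then 1500 HEK293 cells added per well and incubated 24 hr at 37C, 5% CO2. CellTiter-Glo was added and luminescence read after 10 min.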
(In general: qHTS replaces the single test concentration by a dilution series.)

For assay [2], the target named is Glutathione peroxidase 1 (Homo sapiens) (UniProt P07203). Briefly: Primary qHTS Assay for Inhibitors of Recombinant Selenoprotein Glutathione Peroxidase 1 (GPX1) (AID 1845191). Further: nearly all actives have a fitted effect of over 65% in size. In a few lines:
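GR-coupled assay: compounds preincubated 30 min at room temperature with GPX1, then reaction started with CHP; final 10 nM GPX1, 1 mM GSH, 0.5 mM CHP, 0.5 mM NADPH, 100 nM GR, 0.01% BSA, pH 7.5 Tris buffer. NADPH fluorescence (340/450 nm) read at 0 and 15 min.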

Assay [3] deals with Phospholipid hydroperoxide glutathione peroxidase GPX4 (Homo sapiens) (UniProt P36969). Briefly: Primary qHTS Assay for Inhibitors of Recombinant Selenoprotein Glutathione Peroxidase 4 (GPX4) (AID 1845192). Further: series mostly up to about 50 µM; nearly all actives have a fitted effect of over 65% in size. In a few lines:
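GR-coupled assay: recombinant GPX4 preincubated 30 min with compound at room temperature; final 200 nM GPX4, 1 mM GSH, 0.5 mM cumene hydroperoxide, 0.5 mM NADPH, 100 nM GR, 0.01% BSA, pH 7.5 Tris. NADPH fluorescence (340/450 nm) read at 0 and 15 min.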

In assay [4] the target is Luciferin 4-monooxygenase (Photinus pyralis) (UniProt P08659). Briefly: Primary firefly luciferase (FLuc) qHTS assay for identification of artifact compounds. (AID 1845220). Further: nearly all actives have a fitted effect of over 60% in size. In a few lines: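 Titrated compounds were incubated 15 min at RT, protected from light, with luciferin and ATP at 10 uM; reaction started with 10 nM FLuc, luminescence imaged at 5 min, and concentration-response fitted by Hill equation.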

Chain of Glutathione peroxidase 1 (Homo sapiens) (P07203 whole entry, looked up): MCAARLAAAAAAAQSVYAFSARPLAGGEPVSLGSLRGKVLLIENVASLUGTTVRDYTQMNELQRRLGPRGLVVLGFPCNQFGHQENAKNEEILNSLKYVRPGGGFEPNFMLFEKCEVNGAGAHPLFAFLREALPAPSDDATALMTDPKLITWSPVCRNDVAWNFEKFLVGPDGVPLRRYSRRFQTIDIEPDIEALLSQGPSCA
Chain of Phospholipid hydroperoxide glutathione peroxidase GPX4 (Homo sapiens) (P36969 whole entry, looked up): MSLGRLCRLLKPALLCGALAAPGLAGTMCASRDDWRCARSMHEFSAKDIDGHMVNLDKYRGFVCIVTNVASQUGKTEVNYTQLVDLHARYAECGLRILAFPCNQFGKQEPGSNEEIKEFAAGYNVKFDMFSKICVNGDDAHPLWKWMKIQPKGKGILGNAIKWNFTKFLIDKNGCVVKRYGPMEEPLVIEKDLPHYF

On to `O=C(O)CCC1CCC(c2cc(F)ccc2F)(S(=O)(=O)c2ccc(Cl)cc2)CC1` (stereo unspecified), for which the compound was called inactive in assay [1]. Further, the Potency result in assay [2] and in assay [3] was “inactive” each time.

As for `CC(=O)OC1C(C)OC(Oc2c(-c3ccc(O)cc3)oc3cc(O)cc(O)c3c2=O)C(O)C1OC(C)=O` (stereo unspecified), the Potency result in assay [2] and in assay [3] was “inactive” each time.

As to `CN(C)c1cc(NC(=O)CNC(C)(C)C)c(O)c2c1C[C@@H]1C[C@H]3[C@H](N(C)C)C(=O)C(C(N)=O)=C(O)[C@@]3(O)C(=O)C1=C2O`, in assay [2], the Potency entry is “inactive”.

`CO[C@H]1C[C@@H]2CC[C@@H](C)[C@@](O)(O2)C(=O)C(=O)N2CCCC[C@@H]2C(=O)O[C@H]([C@@H](C)C[C@@H]2CC[C@H](O)[C@H](OC)C2)CC(=O)[C@H](C)C=C(C)[C@@H](O)[C@@H](OC)C(=O)[C@H](C)C[C@H](C)C=CC=CC=C1C`: the Potency result in assay [2] and in assay [3] was “inactive” throughout.

Take `COc1ccc(Cc2ccc(NC(N)=O)cc2)cc1-c1cccc(Cl)c1`: the Potency entry in assay [2], in assay [3] and in assay [4] was “inactive” in each case.

Take `O=C(Nc1cccc(Br)c1)c1cccc(S(=O)(=O)N2CCCCCC2)c1`: the Potency result in assay [2], in assay [3] and in assay [4] was “inactive” in each case.

For `C[C@]12CCC3c4ccc(O)cc4CCC3C1CCC2=O` (stereo partly specified), the Potency result in assay [2] and in assay [3] was “inactive” throughout.
